# Activity calls are given as the source filed them.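 How the source made its calls, unless noted: active means fluorescence slope higher than the sample average by over 3 SD (cut at about -0.22 in these data, passing the limit was not always enough); inactive means the rest.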
# Legend:
# [1] = inhibitors of TNFa-induced NFkB p65 translocation, primary screen, imaging, HUVEC, MLSMR starter and 10KST1 sets (AID 438;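 active means inhibition above 20% together with a positive visual image hit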;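 further: compound added about 3h40 before a 20 min TNFalpha stimulation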;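 on inhibition: signal is the nuclear over cytoplasmic p65 intensity ratio per well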); details: HUVEC TNFa-induced p65 nuclear translocation; cell count: measured here: nuclei count (cytotoxicity indicator), at 2.08 µM; inhibition: at 2 µM, stronger effect = higher value, 0% TNFa-plus-vehicle, 100% no-TNFa wells
# [2] = inhibitors of mutant huntingtin aggregation, primary screen, imaging, exon1htt(103Q)mCFP cells, high-content imaging (AID 483;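 active means visual image review flags a hit and inhibition of aggregation exceeds 20%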;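 further: compound exposure lasted 3 days before fixation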;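 on nuclei count: percent of the per-plate median nuclei count of sample wells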); details: exon1htt(103Q)mCFP cell line, aggregate imaging, at 2 µM; inhibition of aggregation: stronger effect = higher value; nuclei count: measured here: cell count, toxicity
# [3] = inhibitors of E-selectin induction by TNFa, primary screen, imaging, HUVEC, immunofluorescence, MLSMR starter and 10KST1 sets (AID 487;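 active means visually confirmed hit in the image check and inhibition above 20%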;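 on inhibition: signal is fraction of cell area covered by stained E-selectin grains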;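 on nuclei count: 100% = median nuclei count of all wells on the same plate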); details: HUVEC TNFalpha-induced E-selectin immunofluorescence imaging, at 2 µM; inhibition: stronger effect = higher value; nuclei count: measured here: cell number, toxicity
# [4] = target: Voltage-gated potassium channel subunit beta-2 (Rattus norvegicus) (UniProt P62483); test: KvBeta enzyme negative modulators, primary screen, biochemical, NADPH fluorescence (AID 622); details: recombinant KvBeta, 4-cyanobenzaldehyde reduction, at 10 µM, stronger effect = higher value;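 further: slope of raw intensity against log time taken from 70 to 1610 s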
# Voltage-gated potassium channel subunit beta-2 (Rattus norvegicus), sequence (P62483 whole entry, looked up): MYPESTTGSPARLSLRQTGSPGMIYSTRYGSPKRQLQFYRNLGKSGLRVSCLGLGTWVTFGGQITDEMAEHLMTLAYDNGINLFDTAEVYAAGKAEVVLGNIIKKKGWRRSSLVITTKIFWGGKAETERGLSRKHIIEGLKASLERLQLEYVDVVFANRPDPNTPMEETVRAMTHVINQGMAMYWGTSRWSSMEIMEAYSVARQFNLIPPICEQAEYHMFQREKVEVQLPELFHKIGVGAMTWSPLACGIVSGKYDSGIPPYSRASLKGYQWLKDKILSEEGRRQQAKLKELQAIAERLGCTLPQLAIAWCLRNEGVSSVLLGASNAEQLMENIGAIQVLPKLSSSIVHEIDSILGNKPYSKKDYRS
# [5] = target: Voltage-gated potassium channel subunit beta-2 (Rattus norvegicus) (UniProt P62483); test: KvBeta positive modulators, primary screen, biochemical, NADPH fluorescence (AID 623;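 active means NADPH fluorescence slope more negative than the mean of all samples by about 3 SD, 99.7% confidence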;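 further: fluorescence intensity change per second fitted from 20 to 320 s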); details: Recombinant KvBeta, NADPH fluorescence decrease slope, 10 min; at 10 µM; stronger effect = lower value
# [6] = target: Alpha-2C adrenergic receptor (Homo sapiens) (UniProt P18825); test: modulators of alpha2C/GIRK thallium flux, primary screen, cell-based, HEK293 alpha2C/GIRK1/2 (AID 624;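 active means fluorescence slope after compound addition differing from the mean of all screened samples at 99.7% confidence, in either direction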;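 further: slope of fluorescence ratio to pre-addition baseline per second over 15 to 24 s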); details: thallium flux BTC fluorescence, at 10 µM, actives lie on both sides
# Alpha-2C adrenergic receptor (Homo sapiens), sequence (P18825 whole entry, looked up): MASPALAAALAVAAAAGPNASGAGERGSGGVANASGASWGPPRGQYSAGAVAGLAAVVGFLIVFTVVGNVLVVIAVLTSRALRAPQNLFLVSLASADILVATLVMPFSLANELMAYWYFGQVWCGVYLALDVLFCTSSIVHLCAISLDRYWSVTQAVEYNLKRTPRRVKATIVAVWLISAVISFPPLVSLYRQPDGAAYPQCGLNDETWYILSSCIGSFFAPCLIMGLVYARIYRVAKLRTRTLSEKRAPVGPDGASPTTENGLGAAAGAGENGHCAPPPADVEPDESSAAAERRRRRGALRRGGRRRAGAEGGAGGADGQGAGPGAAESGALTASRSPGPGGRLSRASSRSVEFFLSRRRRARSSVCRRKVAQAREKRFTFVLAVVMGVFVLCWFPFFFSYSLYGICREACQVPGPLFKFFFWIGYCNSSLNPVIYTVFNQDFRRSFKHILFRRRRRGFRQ
# [7] = inhibitors of Sendai virus-induced IRF3 signaling, primary screen, TLR/RLR signaling modifier project, cell-based, Sendai virus stimulus, luciferase, 10K MLSCN set (AID 602276;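 active means inhibition at or above 50% at 10 µM; inactive means inhibition below 50%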;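 further: firefly luciferase from ISG56 promoter only with Renilla not read in this screen; 0% = Sendai virus plus DMSO and 100% = medium plus DMSO without virus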); details: HEK293 RL24 IRF3 luciferase reporter, at 10 µM, stronger effect = higher value
# [8] = inhibitors of poly I:C-induced TLR3 signaling, primary screen, cell-based, poly I:C stimulus, luciferase, 10K MLSCN set (AID 602277;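 active means inhibition of the reporter signal at or above 50%; inactive means inhibition below 50%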); details: HEK293-TLR3 RL24 IRF3 luciferase reporter, at 10 µM, stronger effect = higher value
Compound,cell count [1],inhibition [1],inhibition of aggregation [2],nuclei count [2],inhibition [3],nuclei count [3],fluorescence slope [4],NADPH fluorescence slope [5],slope [6],inhibition [7],inhibition [8]
Cc1cc(=O)n(-c2ccc3ccccc3n2)[nH]1,383,-0.7% (inactive),-7.3% (inactive),89.7%,-37.6% (inactive),107%,-0.436 (inactive),-5.1e-05 (inactive),0.00622 (inactive),17.4% (inactive),9.22% (inactive)
CCOc1cc(C2NC(=O)NC(O)(C(F)(F)F)C2C(=O)c2ccccc2)ccc1OC (stereo not drawn),383,6.8% (inactive),4.9% (inactive),86.1%,-51% (inactive),121%,-0.378 (inactive),3.5e-05 (inactive),0.00542 (inactive),5.58% (inactive),11.7% (inactive)
CCC(CO)Nc1ncnc2c1cnn2-c1ccc(Cl)cc1 (stereo not drawn),550,10% (inactive),7.5% (inactive),101%,10.3% (inactive),111%,-0.54 (inactive),-1.3e-05 (inactive),0.00667 (inactive),38.4% (inactive),-14% (inactive)
COc1ccc2cc(C(=O)NCc3ccco3)c(=Nc3ccc(C(=O)O)cc3)oc2c1,507,-12.8% (inactive),19% (inactive),96.3%,-56.7% (inactive),120%,-0.372 (inactive),-5.2e-05 (inactive),0.00401 (inactive),16.4% (inactive),3.42% (inactive)
Cc1nc(NC(=O)c2csc3ccccc23)sc1C,386,-2.7% (inactive),-3.7% (inactive),103%,-38.1% (inactive),117%,-0.504 (inactive),-5.5e-05 (inactive),0.00508 (inactive),-31.4% (inactive),-86.4% (inactive)
Cc1ccc2c(c1)nnn2C1CCN(C(=O)NC23CC4CC(CC(C4)C2)C3)CC1,471,-9.4% (inactive),11.5% (inactive),122%,19.9% (inactive),98.1%,-0.423 (inactive),-4e-05 (inactive),0.00535 (inactive),18.3% (inactive),22.5% (inactive)
COc1ccccc1N1CCN(C(=O)CN(Cc2ccc(Cl)cc2)S(C)(=O)=O)CC1,458,-7.3% (inactive),-18.6% (inactive),112%,-130% (inactive),174%,-0.49 (inactive),7.6e-06 (inactive),0.00623 (inactive),17.3% (inactive),24.8% (inactive)
O=C(NCc1cccs1)c1cc2c(s1)CCCC2,377,-16.3% (inactive),5.1% (inactive),89.1%,-21.4% (inactive),126%,-0.479 (inactive),6e-05 (inactive),0.0052 (inactive),-44.6% (inactive),-105% (inactive)
CCc1c(C)nc2ncnn2c1N1CCC(C(=O)NCc2cccc(OC)c2)CC1,716,-5.5% (inactive),-13.4% (inactive),66%,-34.8% (inactive),116%,-0.499 (inactive),-4.5e-05 (inactive),0.00565 (inactive),5.24% (inactive),1.67% (inactive)
Cc1ccnc(NC(=O)CCC(=O)N(CC(=O)NC(C)(C)C)C2CCCC2)c1,603,1.7% (inactive),-6.2% (inactive),113%,-105% (inactive),89.5%,-0.638 (inactive),-1.4e-05 (inactive),0.00587 (inactive),9.05% (inactive),9.79% (inactive)
OC1C=CSc2nc3ccccc3n21 (stereo not drawn),398,4.9% (inactive),-12.9% (inactive),102%,-50.3% (inactive),113%,-0.467 (inactive),-3.8e-05 (inactive),0.00527 (inactive),4.8% (inactive),17.8% (inactive)
COC(=O)c1ccccc1NC(=O)C1CC(=O)N(c2ccccc2)C1 (stereo not drawn),576,-5.8% (inactive),13.9% (inactive),99.5%,-18.1% (inactive),106%,-0.496 (inactive),-5.9e-05 (inactive),0.00531 (inactive),10.2% (inactive),6.98% (inactive)
Cc1cccc(NC(=O)Nc2cccc(C#N)c2)n1,907,-1.7% (inactive),10.2% (inactive),112%,-77.1% (inactive),121%,-0.567 (inactive),-3.2e-05 (inactive),0.00605 (inactive),-22.3% (inactive),-135% (inactive)
COC(=O)C1CCN(C(=O)c2sc3nc(-c4ccc(F)cc4)cn3c2C)CC1,654,-6.1% (inactive),-14.7% (inactive),105%,-65.8% (inactive),120%,-0.487 (inactive),-4.6e-05 (inactive),0.00421 (inactive),10.2% (inactive),3.27% (inactive)
COC(C)(C)c1cc(C(C)(C)C)nc(N)n1,433,12% (inactive),9.5% (inactive),103%,-28.8% (inactive),129%,-0.385 (inactive),-7.8e-05 (inactive),0.00615 (inactive),6.59% (inactive),24.6% (inactive)
COc1ccc(C(=O)Nc2nc(C)c(C(=O)N(C)C)s2)cc1OC,435,2.8% (inactive),5.4% (inactive),102%,-16.9% (inactive),91.8%,-0.461 (inactive),2.3e-06 (inactive),0.00371 (inactive),-7.68% (inactive),-30.5% (inactive)
CCCOC(=O)c1[nH]c2c(c1C)C(=O)CC(c1cc(OC)c(OC)c(OC)c1)C2 (stereo not drawn),803,1.2% (inactive),2.2% (inactive),114%,-90.3% (inactive),118%,-0.567 (inactive),-2.6e-05 (inactive),0.00599 (inactive),0.863% (inactive),-18.2% (inactive)
CCOC(=O)c1cc2cc(F)ccc2nc1C,646,4.9% (inactive),13.9% (inactive),106%,-7% (inactive),118%,-0.612 (inactive),-2.7e-05 (inactive),0.00327 (inactive),-17.9% (inactive),-45.1% (inactive)
Cn1c(=O)c2c(nc(NCc3ccccc3)n2CCCc2ccccc2)n(C)c1=O,759,-1.6% (inactive),5.6% (inactive),101%,-77.1% (inactive),121%,-0.521 (inactive),-1.3e-05 (inactive),0.00474 (inactive),16.3% (inactive),26.8% (inactive)
CC12COC3(C(=O)Nc4ccc(Cl)cn4)CC1CCC32C (stereo not drawn),773,-8% (inactive),16.9% (inactive),85.1%,-32.6% (inactive),102%,-0.395 (inactive),-5.6e-05 (inactive),0.00598 (inactive),-1.35% (inactive),10.2% (inactive)
O=C(CSc1nc2c(c(=O)n1-c1ccc(F)cc1)SCC2)NCC1CCCO1 (stereo not drawn),256,9.8% (inactive),16.7% (inactive),94.5%,-8.7% (inactive),78.2%,-0.462 (inactive),-5.5e-05 (inactive),0.00463 (inactive),17.7% (inactive),19.7% (inactive)
O=S(=O)(c1ccc(N2CCN(c3ccc(F)cc3)CC2)cc1)N1CCCC1,230,14% (inactive),-8.7% (inactive),95.7%,-32.4% (inactive),106%,-0.476 (inactive),-2.4e-05 (inactive),0.00651 (inactive),10.2% (inactive),19.7% (inactive)
CCC(C(=O)N1CCc2cc(OC)c(OC)cc2C1)c1ccccc1 (stereo not drawn),598,5% (inactive),-8.2% (inactive),88.6%,11.7% (inactive),103%,-0.478 (inactive),5.9e-06 (inactive),0.00474 (inactive),3.51% (inactive),6.78% (inactive)
COCCn1nnnc1C(c1cc2cc(OC)ccc2[nH]c1=O)N1CCC(Cc2ccccc2)CC1 (stereo not drawn),247,-3.5% (inactive),-2.5% (inactive),88.5%,-39.9% (inactive),117%,-0.359 (inactive),1.6e-05 (inactive),0.00322 (inactive),14.4% (inactive),30.6% (inactive)
Cn1c(C(=O)OCC(=O)NCC2CCCO2)cc2sccc21 (stereo not drawn),497,-1% (inactive),-7.3% (inactive),108%,-79% (inactive),107%,-0.451 (inactive),9.3e-06 (inactive),0.00457 (inactive),13.3% (inactive),13.1% (inactive)
CCOc1ccccc1N(CC(=O)N1CCOCC1)S(=O)(=O)c1ccccc1,338,0.7% (inactive),0.9% (inactive),100%,44.4% (inactive),98.7%,-0.428 (inactive),-3e-06 (inactive),0.00315 (inactive),-13.5% (inactive),-26.2% (inactive)
O=C(O)c1ccc2c(c1)C(=O)N(c1ccc(Cl)cn1)C2=O,675,-4.5% (inactive),14.8% (inactive),84.8%,-72% (inactive),131%,-0.55 (inactive),-2.8e-05 (inactive),0.00724 (inactive),10.9% (inactive),29.8% (inactive)
CCOC(=O)C1=C(C)NC2=C(C(=O)CC(C)(C)C2)C1c1ccc(N(C)C)cc1 (stereo not drawn),368,-7.9% (inactive),26.1% (inactive),104%,-27.4% (inactive),116%,-0.491 (inactive),-8.1e-05 (inactive),0.00676 (inactive),-2.32% (inactive),2.28% (inactive)
